Experimental data as given in PubChem BioAssay AID492973 (The Scripps Research Institute Molecular Screening Center, 2010).
Values without a mark were called inactive. Activity calls are given as the source filed them.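 How the source made its calls: active means inhibition above 50% of the enzyme in parasite cell lysate; inactive means the rest.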

Test: PfM17LAP inhibitors in parasite extract, late-stage follow-up, cell lysate, fluorescence, Plasmodium falciparum lysate, powder samples (AID 492973)
Settings: P. falciparum cell lysate, H-Leu-NHMec fluorescence; at 5 µM; stronger effect = higher value

**Q.** For CCOC(=O)c1c(NC(=O)[C@@H]2C3CCC(O3)[C@@H]2C(=O)O)sc(C)c1-c1ccc(C)cc1 (stereo not given in full), which inhibition is on record?
**A.** Its inhibition is 29%.

**Q.** With COC(=O)c1c(-c2ccc(C)cc2)csc1NC(=O)[C@H]1CC=CC[C@H]1C(=O)O as the compound, how does the inhibition read?
**A.** Its inhibition is 58% (active).

**Q.** With CC(C)c1ccc(NC(=O)[C@H]2CCCC[C@H]2C(=O)O)cc1 as the compound, how does the inhibition read?
**A.** Its inhibition is 27%.

**Q.** For COC(=O)c1c(NC(=O)[C@H]2CCCC[C@H]2C(=O)O)sc2c1CCCCC2, which inhibition is on record?
**A.** Its inhibition is 65% (active).

**Q.** With CCn1c2ccccc2c2cc(NC(=O)CSc3nccc(=O)[nH]3)ccc21 as the compound, how does the inhibition read?
**A.** The inhibition was 49%.

**Q.** For O=C(CSc1nccc(=O)[nH]1)Nc1ccc(Br)c(Cl)c1, which inhibition is on record?
**A.** Its inhibition is 43%.

**Q.** Which inhibition does the source give for COC(=O)c1c(-c2cc(C)ccc2C)csc1NC(=O)[C@@H]1CC=CC[C@@H]1C(=O)O here?
**A.** The inhibition was 64% (active).

**Q.** For CCOc1cccc(-c2cc(=O)[nH][nH]2)c1, which inhibition is on record?
**A.** The inhibition was 43%.

**Q.** Which inhibition does the source give for Cc1ccc(Nc2nnc(SC3CCOC3=O)s2)cc1 (stereo not given) here?
**A.** Its inhibition is 57% (active).

**Q.** For Cc1ccc(-n2c(C)cc(C(=O)COC(=O)c3ccc[nH]c3=O)c2C)cc1, which inhibition is on record?
**A.** Its inhibition is 43%.

**Q.** For O=C(Nc1cccc(Cl)c1)[C@H]1CC=CC[C@H]1C(=O)O, which inhibition is on record?
**A.** The inhibition was 24%.

**Q.** With COc1ccc2nc(SCC(=O)Nc3cc(OC)c(OC)cc3C(=O)O)c(C)cc2c1 as the compound, how does the inhibition read?
**A.** The inhibition was 66% (active).

**Q.** Which inhibition does the source give for CCc1ccc(Nc2nnc(SC3CCOC3=O)s2)cc1 (stereo not given) here?
**A.** The inhibition was 43%.

**Q.** With Cc1ccc(-c2c(C)sc(NC(=O)[C@@H]3C4CCC(O4)[C@@H]3C(=O)O)c2C(=O)OC(C)C)cc1 (stereo not given in full) as the compound, how does the inhibition read?
**A.** Its inhibition is 23%.

**Q.** With O=C(Nc1cc(Cl)ccc1Cl)[C@H]1CC=CC[C@H]1C(=O)O as the compound, how does the inhibition read?
**A.** Its inhibition is 9%.

**Q.** Which inhibition does the source give for CCc1cc2cc(OC)ccc2nc1SCC(=O)Nc1cc(OC)c(OC)cc1C(=O)O here?
**A.** The inhibition was 68% (active).

**Q.** Which inhibition does the source give for COc1cc(NC(=O)CSc2nc3c(C)ccc(C)c3cc2C)c(C(=O)O)cc1OC here?
**A.** Its inhibition is 74% (active).

**Q.** For CCOC(=O)c1c(-c2cccc(C)c2)csc1NC(=O)[C@H]1CC=CC[C@H]1C(=O)O, which inhibition is on record?
**A.** The inhibition was 26%.

**Q.** With CCOc1ccc(NC(=O)Nc2ccc3nccnc3c2)cc1 as the compound, how does the inhibition read?
**A.** The inhibition was 25%.

**Q.** For COc1cc(NC(=O)CSc2nc3cc(C)ccc3cc2C)c(C(=O)O)cc1OC, which inhibition is on record?
**A.** Its inhibition is 64% (active).

**Q.** Which inhibition does the source give for Cc1cc(C(=O)COC(=O)c2ccc[nH]c2=O)c(C)n1-c1ccccc1 here?
**A.** Its inhibition is 36%.

**Q.** Which inhibition does the source give for CCc1cc2ccccc2nc1SCC(=O)Nc1cc(OC)c(OC)cc1C(=O)O here?
**A.** The inhibition was 68% (active).

**Q.** Which inhibition does the source give for COc1ccc(NC(=O)CSC2=NC(=O)CC(C)=N2)cc1 here?
**A.** Its inhibition is 27%.

**Q.** For CCc1cc2ccc(C)cc2nc1SCC(=O)Nc1cc(OC)c(OC)cc1C(=O)O, which inhibition is on record?
**A.** The inhibition was 69% (active).

**Q.** Which inhibition does the source give for COc1ccc(C(C)(C)C)cc1NC(=O)[C@H]1CC=CC[C@H]1C(=O)O here?
**A.** The inhibition was 40%.
